PubChem BioAssay (NCI)
The panel holds about 83,000 compounds, 20% with a hit somewhere; the sample as a whole holds those more often.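 48-hour exposure, single concentration, 96-well plates; percent growth endpoint where 0 means no net growth. Active: below 10.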 Values without a mark were called inactive. The source made the active and inactive calls.

Key:
Assay in all cases: NCI-60 one-dose screen, 48 h (100 = growth as untreated, 0 = no growth, -100 = all killed)
Conditions in all cases: 10 µM unless noted
RPMI-8226 leukemia = test system: RPMI-8226 leukemia
OVCAR-8 ovarian = test system: OVCAR-8 ovarian
OVCAR-5 ovarian = test system: OVCAR-5 ovarian
OVCAR-4 ovarian = test system: OVCAR-4 ovarian
SK-OV-3 ovarian = test system: SK-OV-3 ovarian
IGROV1 ovarian = test system: IGROV1 ovarian
OVCAR-3 ovarian = test system: OVCAR-3 ovarian
HS 578T breast = test system: HS 578T breast
NCI/ADR-RES ovarian = test system: NCI/ADR-RES ovarian
T-47D breast = test system: T-47D breast
BT-549 breast = test system: BT-549 breast
MDA-MB-435 melanoma = test system: MDA-MB-435 melanoma
SW-620 colon = test system: SW-620 colon
MCF7 breast = test system: MCF7 breast
HCT-116 colon = test system: HCT-116 colon
HCC-2998 colon = test system: HCC-2998 colon
KM12 colon = test system: KM12 colon

Compound	growth (RPMI-8226 leukemia)	growth (OVCAR-8 ovarian)	growth (OVCAR-5 ovarian)	growth (OVCAR-4 ovarian)	growth (SK-OV-3 ovarian)	growth (IGROV1 ovarian)	growth (OVCAR-3 ovarian)	growth (HS 578T breast)	growth (NCI/ADR-RES ovarian)	growth (T-47D breast)	growth (BT-549 breast)	growth (MDA-MB-435 melanoma)	growth (SW-620 colon)	growth (MCF7 breast)	growth (HCT-116 colon)	growth (HCC-2998 colon)	growth (KM12 colon)
COC(=O)CCc1n(Cc2ccc3ccccc3c2)c2ccccc2[n+]1Cc1ccc2ccccc2c1	-21.3% (active)	6.77% (active)	18%	7.13% (active)	10.8%	-26.4% (active)	-14.2% (active)	25%	100%	-0.425% (active)	-7.25% (active)	-13.5% (active)	12.1%	1.95% (active)	0.405% (active)	-2.47% (active)	-58.7% (active)
O=C1NN(c2ccccc2)C(c2ccc(Cl)cc2)N2CCC[C@H]12 (stereo not given in full)	102%	98.1%	103%	95.7%	107%	98.6%	93.4%	91.6%	93.1%	100%	117%	99.2%	87.3%	79.9%	99.7%	88.1%	94.9%
COc1cc(NC(=O)Nc2cnc(Nc3ccc(N4CCOCC4)cc3)nc2Oc2ccc(F)cc2)cc(OC)c1	81.3%	73.4%	113%	60%	102%	94.2%	97.8%	85.7%	95.4%	53.5%	98.2%	88.3%	82.7%	91%	6.9% (active)	101%	92.4%
CCCCn1c(=O)c(/C=C/C(=O)/C=C/c2ccc(OC)cc2)cc2cc(Cl)ccc21	-18.7% (active)	5.24% (active)	94.9%	42.9%	108%	59.1%	19.5%	90.9%	42.5%	69.6%	89.4%	95.6%	18.3%	34.4%	-67.1% (active)	90.7%	25.9%
COC(=O)/C=C1\SC(=Nc2ccc(C(F)(F)F)cc2)N(CCc2c[nH]c3ccccc23)C1=O	-22.5% (active)	-9.92% (active)	-41.4% (active)	-33.2% (active)	10.4%	-66.1% (active)	-91% (active)	-2.51% (active)	-12.9% (active)	-40.7% (active)	-21.8% (active)	-85.1% (active)	-76.1% (active)	-7.91% (active)	-63.4% (active)	-90.6% (active)	-62.8% (active)
